# Source: PubChem (Sanford-Burnham Center for Chemical Genomics)
# An excerpt weighted towards active compounds, which were near 28% of everything screened.
# CD11b adhes enh: CD11b/CD18-fibrinogen binding enhancement; P05107+P11215; K562 CD11b/CD18 adhesion to fibrinogen, ATPlite luminescence; activation, % at 10 µM; actives 0.07% (n = 93,000); AID 1499;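 active means 10 µM primary screen giving 50% or more activity, confirmed by 40% or more on retest at that dose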
# Mac1 fbg inh: blocks human CD11b/CD18 adhesion to fibrinogen; P05107+P11215; K562 CD11b/CD18 adhesion to fibrinogen, ATPlite luminescence; Mn2+ added to activate the integrin; inhibition, % at 10 µM; actives 0.54% (n = 93,000); AID 1497;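 active means primary inhibition of 50% or more at 10 µM, then 40% or more on retest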
# CYP2C9 inh: blocks human cytochrome P450 2C9 | P11712 | CYP2C9 Supersomes, luciferin-H conversion, luminescence | inhibition, % at 5 µM | actives 20% (n = 96,000) | AID 777;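 active means blocking of liver enzyme CYP2C9 beyond about 50% at 5 µM, limit read from the data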
# CYP2C19 inh: inhibitors of human CYP2C19; AID 778; CYP2C19 Supersomes, luciferin-H EGE luminescence, 30 min; inhibition, % at 5 µM; actives 21% (n = 96,000); P33261;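 active means CYP2C19 inhibition above a set limit at 5 µM in the primary screen, cut at about 50% in these data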
# Target sequence (P33261 whole entry, looked up): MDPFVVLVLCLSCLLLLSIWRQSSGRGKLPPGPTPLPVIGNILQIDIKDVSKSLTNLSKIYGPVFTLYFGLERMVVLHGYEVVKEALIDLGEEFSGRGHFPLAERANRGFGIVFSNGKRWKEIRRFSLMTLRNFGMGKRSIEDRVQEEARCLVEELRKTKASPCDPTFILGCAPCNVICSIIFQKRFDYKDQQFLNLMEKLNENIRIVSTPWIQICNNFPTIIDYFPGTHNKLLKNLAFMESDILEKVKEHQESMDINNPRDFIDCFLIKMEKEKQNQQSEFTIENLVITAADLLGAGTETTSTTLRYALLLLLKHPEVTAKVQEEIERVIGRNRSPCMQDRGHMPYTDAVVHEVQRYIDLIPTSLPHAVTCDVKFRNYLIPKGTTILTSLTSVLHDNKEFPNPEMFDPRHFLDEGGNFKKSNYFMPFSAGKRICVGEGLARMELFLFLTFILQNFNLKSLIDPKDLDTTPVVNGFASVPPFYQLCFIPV
# CYP2C19 activ: cytochrome P450 2C19 (human) activation; P33261; recombinant CYP2C19, luciferin-H EGE luminescence; hits give high values; 0 = fully inhibited enzyme, 1 = untreated enzyme; activation factor at 5 µM; 96,000 tested, under 10 active;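 active means activation factor of at least 2 at 5 µM in the primary screen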
# CYP2C9 activ: CYP2C9 (human) activation. P11712. recombinant CYP2C9, luciferin-H conversion, luminescence; hits give high values; factor 1 = untreated enzyme, 0 = blocked. activation factor at 5 µM. actives 1.4% (n = 96,000). AID 1024;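 active means activation factor of 2 or more for CYP2C9 at a 5 µM dose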
# A number is an active result; i = inactive; nt = no result given.
SMILES,CD11b adhes enh,Mac1 fbg inh,CYP2C9 inh,CYP2C19 inh,CYP2C19 activ,CYP2C9 activ
CCOC(=O)N1CCN(C(c2ccc(F)cc2)c2sc3nc(C)nn3c2O)CC1 (stereo not given),i,i,i,i,i,i
Cc1cccc(-c2oc(C)c(C)[n+]2[O-])c1,i,i,i,i,i,i
CSc1ccc(CNc2ccccn2)cc1,i,i,i,63,i,i
COC(=O)c1ccc(NS(=O)(=O)N(C)C)cc1,i,i,79,87,i,i
COC(=O)C1CCN(S(=O)(=O)c2ccc(OC)cc2)CC1,i,i,i,89,i,i
CCN(CC)CCNC(=O)CCc1n[nH]c(=O)c2ccccc12,i,i,i,i,i,i
O=C(c1ccccc1)N1CCN(c2ncnc3sc4c(c23)CCC4)CC1,i,51,83,92,i,i
CC(C)OC(=O)C1C(=O)CC(C)(O)C(C(=O)OC(C)C)C1c1ccc(F)cc1 (stereo not given),i,i,i,76.6,i,i
O=C1c2ccccc2NC(c2ccc(F)cc2)N1Cc1ccco1 (stereo not given),nt,nt,68,53,i,i
Cc1ccc(Sc2ccc(/C=N/O)cc2[N+](=O)[O-])cc1,i,i,63.9,i,i,i
CSCC[C@H](NC(=O)OC(C)(C)C)c1nnc(SCC(N)=O)o1,i,i,i,i,i,i
Cc1ccsc1C(=O)OCC(=O)Nc1cccc(S(=O)(=O)N2CCOCC2)c1,i,i,nt,nt,nt,nt
CCCn1c2c(c(O)c(C(=O)Nc3ccc(OC)cc3)c1=O)CCCC2,i,i,79,i,i,i
COC(=O)CNC(=O)COC(=O)c1cc(F)c(F)cc1Cl,i,i,i,i,i,i
Cc1ccc(S(=O)(=O)Nc2ccccc2C(N)=O)cc1,i,i,i,i,i,2.1
CCN(CC)C(=O)CNC(=O)Cc1ccc(Cl)cc1,i,i,i,i,i,i
CCn1cc(S(=O)(=O)CC(=O)Nc2ccc3c(c2)OCCO3)c2ccccc21,i,i,70,i,i,i
O=C(COC(=O)c1cccc(S(=O)(=O)N2CCOCC2)c1)Nc1ccc2c(c1)OCO2,i,i,61,70,i,i
COC(=O)c1sc(N)c(C(=O)OC)c1COC(=O)c1c(C)noc1C,i,i,97,96,i,i
COc1ccc(C(=O)CSc2nnc(-c3cc(C)cc(C)c3)o2)cc1,i,i,i,62,i,i
S=C(NCCSCc1ccccc1Cl)Nc1ccccc1,i,i,i,96,i,i
O=C(CN1CCCC1)Nc1ccccc1Cl,i,i,i,i,i,i
CN(C)c1ccc(-c2nnn(CC(=O)Nc3ccccc3N3CCOCC3)n2)cc1,i,i,90,i,i,i
O=C(Cn1cc(C(F)(F)F)cc(Cl)c1=O)Nc1cc(S(=O)(=O)N2CCOCC2)ccc1Cl,i,i,nt,nt,nt,nt
CCCCNC(=O)c1onc(CSc2ccccc2C)c1C(=O)O,nt,nt,59,i,i,i
SMILES,CD11b adhes enh,Mac1 fbg inh,CYP2C9 inh,CYP2C19 inh,CYP2C19 activ,CYP2C9 activ
COc1ccc(CNC(=O)COC(=O)c2ccc3c(c2)OCCO3)cc1,i,i,i,i,i,i
CCOc1ccc(CCn2c(-c3ccco3)nc3ccccc3c2=O)cc1OCC,i,i,i,79.3,i,i
Fc1ccc(Cn2cnc3ccccc32)cc1,i,i,i,i,i,i
N#CC(/C(=N/S(=O)(=O)c1cccs1)c1ccccc1)c1nc2ccccc2[nH]1 (stereo not given),i,i,95,i,i,i
COc1ccc(C(c2c(O)ccc3ccccc23)N2CCOCC2)c(OC)c1 (stereo not given),i,i,92.7,86.9,i,i
COc1cccc(NC(=O)CSc2nncn2-c2ccccn2)c1,i,i,i,62,i,i
COc1ccc(C)cc1NC(=O)CN(c1ccccc1)S(C)(=O)=O,i,i,51,i,i,i
Cc1cc(NC(=O)CSc2nc(CC(C)(C)C)nc3c2c(=O)n(C)c(=O)n3C)no1,i,i,63,i,i,i
Cc1ccc(S(=O)(=O)N2CCC(C(=O)N3CCC(C(=O)NCc4cccnc4)CC3)CC2)cc1,i,i,i,i,i,i
CSc1nnc(-c2ccccc2N=Cc2c(C)[nH]n(-c3ccccc3)c2=O)c(=O)[nH]1,nt,nt,i,i,i,i
CC(C)NCCOCCOc1ccccc1F,i,i,i,i,i,i
Cc1c(C(=O)NCc2cccnc2)oc2ccc(S(=O)(=O)N3CCC4(CC3)OCCO4)cc12,i,i,i,i,i,i
CCOc1ccc(S(=O)(=O)NCCC2=CCCCC2)c2ccccc12,i,i,i,88.0,i,i
COc1cccc(NC(=O)N(CCCN2CCOCC2)C(C)c2cc3ccccc3o2)c1 (stereo not given),i,i,51.6,i,i,i
Cc1ccc(-c2noc(CCC(=O)NCCCN3CCN(c4ccc(F)cc4)CC3)n2)cc1,i,i,70,57,i,i
CCOC(=O)c1sc2nc(CC(=O)OC)nc(NCC(=O)OC)c2c1C,i,i,i,i,i,i
O=C(O)CNS(=O)(=O)c1ccc(Br)s1,i,i,i,i,i,i
COC(=O)c1cc(NCc2cccs2)ccc1N1CCOCC1,i,i,63.7,77.1,i,i
COc1ccc(NC(=O)CN2C(=O)C(C)SC(C)C2=O)c(OC)c1 (stereo not given),i,i,nt,nt,nt,nt
Cc1sc2nc3c4ccccc4c(NCc4ccco4)nn3c(=O)c2c1C,i,i,i,i,i,i
O=C(c1ccc2nc(N3CCCCC3)sc2c1)N1CCN(c2ccccn2)CC1,i,i,i,i,i,i
COc1ccc(OC)c(C2NC(=O)NC(C)=C2C(=O)Nc2ccc(C)cc2C)c1 (stereo not given),i,i,i,i,i,i
Cc1ccnc(N2CCC(C(=O)NCc3ccc4c(c3)OCO4)CC2)n1,i,i,66.5,i,i,i
COc1cccc(C2/C(=C(\O)c3c(C)nc4c(C)cccn34)C(=O)C(=O)N2CCCN(C)C)c1 (stereo not given),i,i,i,i,i,i
CC1CN(C2CCN(C(=O)c3ccccc3Cl)CC2)CC(C)O1 (stereo not given),i,i,i,i,i,i
SMILES,CD11b adhes enh,Mac1 fbg inh,CYP2C9 inh,CYP2C19 inh,CYP2C19 activ,CYP2C9 activ
Cc1nc(N)sc1-c1csc(NCc2ccccc2)n1,i,i,i,i,i,i
Cn1ncc2nc[nH]c(=O)c21,i,i,i,50,i,i
COc1ccc(C(C)=O)cc1CSc1nc2cc(Cl)ccc2o1,i,i,i,i,i,i
O=c1c2ccccc2nc(CSc2nnnn2-c2ccccc2)n1-c1cccc(C(F)(F)F)c1,i,i,i,i,i,i
CCOC(=O)CC(C(=O)OCC)P(=O)(c1ccccc1)c1ccccc1 (stereo not given),i,i,i,i,i,i
C=CCn1c(C)cc(C(=O)CSc2nc3ccccc3o2)c1C,i,i,i,64,i,i
O=C(COC(=O)c1ccccc1NC(=O)c1ccco1)Nc1ccc2c(c1)OCO2,i,i,58,i,i,i
CCCN(CCC)S(=O)(=O)c1ccc2c(c1)CCCN2C(C)=O,i,i,i,i,i,i
